{
  "source": "PubChem BioAssay (NCATS)",
  "note": "Results filed as inconclusive are left out. Where a call stands in place of a potency, no number is given. Activity calls are given as the source filed them. Calls follow the shape of the dose curve; as a rule, active = well fitted cell-killing curve with a large enough effect; inconclusive = small, poorly fitted or top-dose-only effect, or effect the other way; inactive = flat fitted curve, though single readings scatter. Potency is read from the fitted curve at half-maximal effect.",
  "data": [
    {"test_system": "SKOV3", "experiment": "Primary qHTS to identify gynecologic anti-cancer compounds using libraries of approved drugs and bioactive compounds (AID 1345084); also: nearly all actives have a fitted effect of over 55% in size", "conditions": "Gynecologic cancer cell panel viability, ATPlite luminescence, 48 h; series mostly up to 57.5 µM", "procedure,_shortened": "(§1)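 Cells, 1,000 per well, were allowed to settle for 16 h at 37 C before compound addition. Five concentrations were tested for 48 h, and viability was read by ATPlite luminescence after 15 min at room temperature.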", "values": [
      {"compound": "O=C(O)c1cccnc1Nc1cccc(C(F)(F)F)c1", "Potency": "inactive"},
      {"compound": "Cc1nc(Nc2ncc(C(=O)Nc3c(C)cccc3Cl)s2)cc(N2CCN(CCO)CC2)n1", "Potency": "14.1 µM (active)"},
      {"compound": "CC(C)C[C@H](NC(=O)[C@H](Cc1ccccc1)NC(=O)c1cnccn1)B(O)O", "Potency": "0.501 µM (active)"},
      {"compound": "Cc1cc(C2CCCCC2)n(O)c(=O)c1", "Potency": "10 µM (active)"},
      {"compound": "Cc1cc(=O)c2c(O)c3c(O)cc(=O)c4c3c3c(cc(O)c1c23)C(C)(C)C=4O", "Potency": "3.55 µM (active)"},
      {"compound": "Cc1c(C(=O)NN2CCCCC2)nn(-c2ccc(Cl)cc2Cl)c1-c1ccc(Cl)cc1", "Potency": "inactive"},
      {"compound": "COc1c2occc2cc2ccc(=O)oc12", "Potency": "inactive"},
      {"compound": "Cc1ccc(Nc2nccc(N(C)c3ccc4c(C)n(C)nc4c3)n2)cc1S(N)(=O)=O", "Potency": "14.1 µM (active)"},
      {"compound": "COc1cc(Nc2c(C#N)cnc3cc(OCCCN4CCN(C)CC4)c(OC)cc23)c(Cl)cc1Cl", "Potency": "10 µM (active)"},
      {"compound": "COC1=C(OC)C(=O)C(CCCCCCCCCCO)=C(C)C1=O", "Potency": "inactive"},
      {"compound": "Cc1cccc(CN2CCN(C(c3ccccc3)c3ccc(Cl)cc3)CC2)c1", "note": "(stereo not given)", "Potency": "inactive"},
      {"compound": "c1ccc2[nH]c(-c3cscn3)nc2c1", "Potency": "inactive"},
      {"compound": "O=C(O)c1cc(=O)c2c(OCC(O)COc3cccc4oc(C(=O)O)cc(=O)c34)cccc2o1", "Potency": "inactive"},
      {"compound": "OC(CN1CCN(c2cccc(Cl)c2)CC1)C(c1ccccc1)c1ccccc1", "note": "(stereo not given)", "Potency": "inactive"},
      {"compound": "NNc1nncc2ccccc12", "Potency": "inactive"},
      {"compound": "O=C1CCc2ccc(OCCCCN3CCN(c4cccc(Cl)c4Cl)CC3)cc2N1", "Potency": "inactive"},
      {"compound": "CN(C)CCCC1(c2ccc(F)cc2)OCc2cc(C#N)ccc21", "note": "(stereo not given)", "Potency": "inactive"},
      {"compound": "Cc1ccc(C(=O)c2cc(O)c(O)c([N+](=O)[O-])c2)cc1", "Potency": "inactive"},
      {"compound": "Cc1ncc([N+](=O)[O-])n1CC(C)O", "note": "(stereo not given)", "Potency": "inactive"},
      {"compound": "CN(C)C(=O)[C@H](O)[C@H](Cc1ccccc1)NC(=O)c1cc2cc(Cl)ccc2[nH]1", "Potency": "inactive"},
      {"compound": "COc1ccccc1N1CCN(CCN(C(=O)C2CCCCC2)c2ccccn2)CC1", "Potency": "inactive"},
      {"compound": "CCc1nc(N)nc(N)c1-c1ccc(Cl)cc1", "Potency": "inactive"}
    ]},
    {"test_system": "Tov-21-G", "experiment": "Primary qHTS to identify gynecologic anti-cancer compounds using libraries of approved drugs and bioactive compounds (AID 1345084); also: nearly all actives have a fitted effect of over 55% in size", "conditions": "Gynecologic cancer cell panel viability, ATPlite luminescence, 48 h; series mostly up to 57.5 µM", "procedure,_shortened": "as §1", "values": [
      {"compound": "O=C(O)c1cccnc1Nc1cccc(C(F)(F)F)c1", "Potency": "inactive"},
      {"compound": "Cc1cc(=O)c2c(O)c3c(O)cc(=O)c4c3c3c(cc(O)c1c23)C(C)(C)C=4O", "Potency": "3.16 µM (active)"},
      {"compound": "CCCCN(CCCC)CCC(O)c1cc2c(Cl)cc(Cl)cc2c2cc(C(F)(F)F)ccc12", "note": "(stereo not given)", "Potency": "inactive"},
      {"compound": "Cc1c(C(=O)NN2CCCCC2)nn(-c2ccc(Cl)cc2Cl)c1-c1ccc(Cl)cc1", "Potency": "inactive"},
      {"compound": "CCN(CC)CCOc1ccc(Cc2ccccc2)cc1", "Potency": "inactive"},
      {"compound": "COc1cc(C(C)=O)ccc1OCCCN1CCC(c2noc3cc(F)ccc23)CC1", "Potency": "inactive"},
      {"compound": "COc1c2occc2cc2ccc(=O)oc12", "Potency": "inactive"},
      {"compound": "COC1=C(OC)C(=O)C(CCCCCCCCCCO)=C(C)C1=O", "Potency": "inactive"},
      {"compound": "CCCCCCCCOc1ccccc1C(=O)Nc1ccc(C(=O)OCC[N+](C)(CC)CC)cc1", "Potency": "inactive"},
      {"compound": "CN1CCC(=C2c3ccccc3CCc3sccc32)CC1", "Potency": "inactive"},
      {"compound": "Cc1cccc(CN2CCN(C(c3ccccc3)c3ccc(Cl)cc3)CC2)c1", "note": "(stereo not given)", "Potency": "inactive"},
      {"compound": "c1ccc2[nH]c(-c3cscn3)nc2c1", "Potency": "inactive"},
      {"compound": "O=C(O)c1cc(=O)c2c(OCC(O)COc3cccc4oc(C(=O)O)cc(=O)c34)cccc2o1", "Potency": "inactive"},
      {"compound": "CC(C)Oc1ccc2c(=O)c(-c3ccccc3)coc2c1", "Potency": "15.8 µM (active)"},
      {"compound": "OC(CN1CCN(c2cccc(Cl)c2)CC1)C(c1ccccc1)c1ccccc1", "note": "(stereo not given)", "Potency": "inactive"},
      {"compound": "NNc1nncc2ccccc12", "Potency": "inactive"},
      {"compound": "O=C1CCc2ccc(OCCCCN3CCN(c4cccc(Cl)c4Cl)CC3)cc2N1", "Potency": "inactive"},
      {"compound": "CN(C)CCCC1(c2ccc(F)cc2)OCc2cc(C#N)ccc21", "note": "(stereo not given)", "Potency": "inactive"},
      {"compound": "COC(=O)C1=C(C)NC(C)=C(C(=O)OCCCN2CCC(c3ccccc3)(c3ccccc3)CC2)C1c1cccc([N+](=O)[O-])c1", "note": "(stereo not given)", "Potency": "inactive"},
      {"compound": "Cc1ccc(C(=O)c2cc(O)c(O)c([N+](=O)[O-])c2)cc1", "Potency": "inactive"},
      {"compound": "CN(C)c1ccc2nc3ccc(=[N+](C)C)cc-3sc2c1", "Potency": "10 µM (active)"},
      {"compound": "CCCCc1ccc2nc(NC(=O)OC)[nH]c2c1", "Potency": "0.631 µM (active)"},
      {"compound": "CCCOc1ccc2nc(NC(=O)OC)[nH]c2c1", "Potency": "0.316 µM (active)"},
      {"compound": "Cc1ncc([N+](=O)[O-])n1CC(C)O", "note": "(stereo not given)", "Potency": "inactive"},
      {"compound": "CN(C)C(=O)[C@H](O)[C@H](Cc1ccccc1)NC(=O)c1cc2cc(Cl)ccc2[nH]1", "Potency": "inactive"},
      {"compound": "COc1ccccc1N1CCN(CCN(C(=O)C2CCCCC2)c2ccccn2)CC1", "Potency": "inactive"},
      {"compound": "CN(C)[C@@H](CCOc1cccc2ccccc12)c1ccccc1", "Potency": "inactive"},
      {"compound": "CCc1nc(N)nc(N)c1-c1ccc(Cl)cc1", "Potency": "3.16 µM (active)"}
    ]}
  ]
}
